From PubChem BioAssay
An excerpt weighted towards active compounds, which were near 4.1% of everything screened.
hgDAF-12 ag: activates the H. glycines DAF-12 receptor ligand-binding domain; 370,000 tested, 1.8% active; activation, % at 6.8 µM; HEK293 GAL4-hgDAF12 UAS-luciferase reporter, agonist luminescence; normalized to butyrate control;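 active = activation above a cutoff set at the mean of all screened compounds plus 3 SD, cut at about 10% in these data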;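 note: 0% = DMSO wells and 100% = sodium butyrate wells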
PolyA inhibitor: inhibitors of polyadenylation in S. cerevisiae. 300,000 tested, 0.02% active. AID 1875. activity score, % at 12 µM. S. cerevisiae SKY197-pL101 polyadenylation reporter, beta-gal luminescence; efflux-impaired pdr1/pdr3 knockout yeast; score 100 = 6 SD above DMSO;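 active = lowest replicate activity score at least 50, where 100 means six control SD above control mean; inconclusive = lowest score under 50 but half or more replicates reach 50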;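 note: yeast exposed to compound for 9 h at 30 °C; higher score means more reporter readthrough which indicates perturbed polyadenylation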
DAX1 inh-1: inhibitors of DAX1 repression of SF-1 activated StAR promoter. HEK293T StAR-luciferase reporter, SF-1/DAX-1 repression relief. inhibition, % at 6.8 µM. 370,000 tested, 1.1% active;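 active = inhibition above the mean over all tested compounds plus 3 SD, cut at about 3.6% in these data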;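 note: 0% = DAX-1 cells with DMSO and 100% = cells lacking DAX-1 with DMSO; higher inhibition means more luminescence from relief of DAX-1 repression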
ssDAF-12 act: S. stercoralis DAF-12 activation, primary screen; AID 652126; 370,000 tested, 1% active; activation, % at 6.8 µM; HEK293 ssDAF-12/GRIP1 lit1-tk-luc reporter, luminescence; % of 3 µM dafachronic acid response;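 active = activation above the mean over all tested compounds plus 3 SD, cut at about 0.9% in these data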;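 note: 0% = DMSO-only wells and 100% = 3 µM delta7-dafachronic acid wells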
DAX1 inh-2: inhibitors of human orphan nuclear receptor DAX1 (NR0B1); P51843; HEK293 Gal4-DAX1 luciferase reporter, luminescence; inhibition, % at 6.75 µM; 340,000 tested, 0.99% active;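 active = inhibition above the mean over all tested compounds plus 3 SD, cut at about 4.2% in these data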;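 note: 0% = DAX1-transfected cells with DMSO and 100% = empty-vector control cells with DMSO; inhibition shows as a rise in luminescence from relieved DAX1 repression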
hcDAF-12 act: activators of H. contortus DAF-12 nuclear receptor. HEK293 hcDAF-12 lit1-tk-luc reporter, luminescence; 0% DMSO, 100% Δ7-dafachronic acid. activation, % at 6.8 µM. 370,000 tested, 1.4% active. AID 652067;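 active = activation above the mean of all tested compounds plus 3 SD, cut at about 5.5% in these data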;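 note: 100% = response to 3 µM Δ7-dafachronic acid high control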
hgDAF12 ag: confirmation of H. glycines DAF-12 agonists; shares compounds with hgDAF-12 ag; HEK293 GAL4-hgDAF12 luciferase reporter, agonist mode; percent of butyrate response; activation, % at 6.8 µM; 3,300 tested, 80% active;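 active = mean activation over triplicate wells above the hit cutoff derived from the earlier primary screen, cut at about 11% in these data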;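 note: 0% = DMSO low control and 100% = 2 mM sodium butyrate high control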
LXR ag 2: LXR-beta agonism as DAF-12 counter-screen; AID 743051; HEK293 Gal4-LXR luciferase reporter, 24 h; shares compounds with hgDAF-12 ag; 3,300 tested, under 10 active; activation, % at 6.8 µM;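 active = mean activation of the triplicate above a set limit carried over from the primary screen, none filed active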
Target sequence (P55055 whole entry, looked up, the tested form may be a part): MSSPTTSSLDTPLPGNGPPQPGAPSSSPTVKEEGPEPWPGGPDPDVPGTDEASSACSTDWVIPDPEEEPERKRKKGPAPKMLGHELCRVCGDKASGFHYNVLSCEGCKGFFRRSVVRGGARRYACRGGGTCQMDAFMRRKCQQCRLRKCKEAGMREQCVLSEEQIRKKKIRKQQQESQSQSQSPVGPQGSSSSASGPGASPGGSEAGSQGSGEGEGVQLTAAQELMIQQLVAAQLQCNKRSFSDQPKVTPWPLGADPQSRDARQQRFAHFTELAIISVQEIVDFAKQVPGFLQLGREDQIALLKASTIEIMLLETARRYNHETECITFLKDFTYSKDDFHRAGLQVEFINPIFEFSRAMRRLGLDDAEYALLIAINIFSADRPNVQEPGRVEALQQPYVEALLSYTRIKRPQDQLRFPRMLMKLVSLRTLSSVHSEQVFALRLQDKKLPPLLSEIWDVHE
* hit, by the source's call; ? = inconclusive; / = no result shown.

SMILES	hgDAF-12 ag	PolyA inhibitor	DAX1 inh-1	ssDAF-12 act	DAX1 inh-2	hcDAF-12 act	hgDAF12 ag	LXR ag 2
O=S1(=O)c2ccc(N3CCSCC3)cc2Oc2ccccc2CN1Cc1cn(Cc2ccc(C(F)(F)F)cc2)nn1	-2	/	0	-2	/	-2	/	/
C[C@@H]1CCCCO[C@H](CN(C)C(=O)C2CCCCC2)[C@@H](C)CN([C@H](C)CO)C(=O)c2cc(NS(=O)(=O)c3cccs3)ccc2O1	0	/	-1	-1	/	-2	/	/
O=C(CSc1ccccc1)NC1CCCCCCC1	4	-13	2	-1	0	1	/	/
CN1CCSc2ccc(C(=O)Nc3ccc(Cl)cc3)cc21	18*	-2	2	-1	7.0*	4	17*	1
CC(=O)c1sc(N/N=C\c2ccc(N(C)C)cc2)nc1C	14*	5	2	0	4.5*	3	16*	1
NC(=O)c1cccnc1Nc1cccc([N+](=O)[O-])c1	14*	-3	3	0	4.3*	3	9	0
COc1cccc(COc2ccc3c(C)cc(=O)oc3c2)c1	16*	-12	3	0	3	3	14*	1
Cc1ccc(NC(=O)N2CCCCC2)cc1NC(=O)N1CCCCC1	1	6	0	-1	0	-1	/	/
Cc1ccc(NC(=S)NNC(=O)c2nn(C)c(C)c2Cl)cc1	16*	-2	3	0	6.5*	3	10	0
CCOC(=O)c1csc(-c2ccc(OC)c(OC)c2)n1	0	7	0	-1	0	0	/	/
CCN1CCN(C(=O)CSCc2nc(-c3ccc(OC)c(OC)c3)oc2C)CC1	3	-6	0	-1	1	5	/	/
O=C(Nc1nc2nccc(-c3ccccc3)n2n1)c1ccc(F)cc1	-2	-17	0	-1	0	2	/	/
CC1CCC2(CC1)CCC2NCc1ccc(Cl)c(Cl)c1 (centres undefined)	1	/	/	-1	/	-1	/	/
Cc1ccsc1/C=N/NC(=O)c1cccs1	15*	0	1	-1	3	4	10	0
CCc1ccc(C(=O)Nc2cc3c(cc2Cl)OCCCO3)cc1	14*	-9	3	1	4	3	14*	1
COc1ccc(N/C=C/C(=O)c2ccc(Cl)cc2)cc1	13*	-6	4	1	1	3	16*	1
Cc1nc(C(=O)NNC(=O)c2ccc(Cl)cc2)c(C(F)(F)F)o1	1	-5	-1	-1	0	0	/	/
CCc1cc2c(nc1CC)CCCN2Cc1ccccc1C(F)(F)F	-2	/	-3	-2	/	-1	/	/
C#CCN1CC(N(C)CCOC(=O)c2ccc(F)cc2)CS1(=O)=O (centres undefined)	2	/	0	-1	/	0	/	/
O=C(CN1C(=O)NC(Cc2ccccc2)C1=O)Nc1ccc(OC(F)(F)F)cc1 (centres undefined)	0	/	0	-1	2	1	/	/
CC(=O)c1ccc(NC(=O)C(C)Sc2ccccn2)cc1 (centres undefined)	5	-18	4	-1	1	4	/	/
Cc1cc2nc(-c3ccc(SCC(=O)Nc4ccc(S(=O)(=O)NC5CC5)cc4)nc3)[nH]c2cc1C	16*	-9	4.5*	1.2*	0	5.6*	17*	1
CC1(C)CC(=O)c2cc(N=C/C(C(=O)c3ccccc3)=C(\O)c3ccccc3)c(=O)oc2C1	14*	-12	1	0	5.1*	1	7	0
COc1cc2c(c(OC)c1OC)-c1ccc(OC)c(=O)cc1C(NC(C)=O)CC2 (centres undefined)	-6	-13	1	0	2	0	/	/
COc1ccc(-c2nc(CC(=O)O)cs2)cc1	0	11	-1	-1	2	-1	/	/
SMILES	hgDAF-12 ag	PolyA inhibitor	DAX1 inh-1	ssDAF-12 act	DAX1 inh-2	hcDAF-12 act	hgDAF12 ag	LXR ag 2
CCOC(=O)N/N=C1\CCc2ccccc21	15*	-11	1	0	0	4	8	0
O=c1oc(Nc2ccc(F)cc2)nc2ccccc12	8	6	1	-1	0	5	/	/
Cn1nc(NC(=O)C(F)(F)F)c2nccnc21	-2	/	-1	0	1	2	/	/
COc1ccccc1/C=C/C(=O)Nc1ccc2c(c1)OCCO2	17*	10	3	0	-2	5	18*	1
Cc1ccccc1NC(=S)N/N=C/c1ccc(O)cc1O	20*	0	1	0	4	4	7	0
O=C1c2ccccc2C(=O)N1Cc1ccco1	-3	-2	0	-1	1	-1	/	/
O=C(c1ccccc1)N1CCN(C(=O)c2nn3c(C(F)(F)F)cc(-c4ccccc4)nc3c2Br)CC1	2	-1	0	-1	0	1	/	/
Cc1ccc(C(=O)NN=Cc2ccc3c(c2)OCO3)cc1	15*	/	1	0	1	1	12*	0
Cc1nn(Cc2c(F)c(F)c(F)c(F)c2F)c(C)c1NC(=O)c1cccc(COc2ccc(Cl)cc2)c1	15*	0	1	-1	-1	1	6	0
Oc1ccccc1N1CCN(c2ccc3ccccc3n2)CC1	16*	4	2	1	2	5	15*	1
C/C(=N\NC(=O)c1nn(C)cc1Br)c1cccc(NC(=O)c2ccncc2)c1	18*	19	2	0	3	5	3	0
C=CCNCCCCOc1ccc(OCc2ccccc2)cc1	15*	-1	3	-1	1	3	17*	1
CCOc1ccccc1N1CCN(CC(=O)Nc2cc(C)on2)CC1	2	2	-1	-1	0	1	/	/
Cc1ccc2nc(-c3ccc(NC(=O)COCC(=O)O)cc3)sc2c1	16*	-10	3	0	3	4	11*	0
Brc1ccc(-c2noc(COc3ccc4ccccc4c3)n2)o1	1	-1	0	-1	0	2	/	/
S=c1sscc1-c1ccccc1	0	/	1	-1	1	1	/	/
Cc1nc2c(Cl)c(C)nn2c2c1CCC2	0	-1	0	-2	0	-1	/	/
Cc1cccc(NC(=S)NNC(=O)c2sccc2C)c1	13*	-8	2	0	3	3	6	0
COc1ccc2cc(-c3ccccc3)c(=O)oc2c1	14*	-40	2	1	2	3	16*	1
CCCCc1cc(=O)oc2cc(OCC(=O)NCc3ccccn3)ccc12	2	0	-1	-1	0	-2	/	/
